Laboratory results: PubChem BioAssay AID1508636 (National Center for Advancing Translational Sciences (NCATS), 2021)
Results filed as inconclusive are left out. Entries that show only a call come without a potency. Calls of active or inactive are those of the source. Calls follow the shape of the dose curve; as a rule, active = well fitted inhibition curve with a large enough effect; inconclusive = small, poorly fitted or top-dose-only effect; inactive = flat fitted curve, though single readings scatter. *1 amine or outer side, *2 acyl side, *3 side chain or, on linkers, in order; H or OH if unused. Where a SMILES comes first, the peptide text is derived from it. [ ]: non-standard residue; d: D form. X1 = O=C([C@@H](CC(O)CCl)O[*:1])[*:2]; aIle = CC[C@@H](C)[C@H](N)C(=O)O; NMeV = CN[C@H](C(=O)O)C(C)C; NMeA = CN[C@@H](C)C(=O)O; βAla = NCCC(=O)O

Biological target: ATP-dependent translocase ABCB1 (Homo sapiens) (UniProt P08183)
Test: qHTS for characterization and localization of zebrafish homologs of the human ABCB1 multidrug transporter: P-gp overexpressing MDR-19 cells
Description: The zebrafish has emerged as a potential model to study the blood-brain barrier (BBB) given its similarities with mammalian systems. However, little information has been available with regard to homologous ATP-binding cassette transporters expressed at the zebrafish BBB. Two transporters that are highly expressed at the human BBB are P-glycoprotein (P-gp, encoded by the ABCB1 gene) and ABCG2 (encoded by the ABCG2 gene). In this study, we focus on characterization of P-gp homologs in the zebrafish, which has two genes that are homologous to human ABCB1 - abcb4 and abcb5. We generated stably-transfected cell lines to determine their substrate specificities. […] Zebrafish abcb4 also colocalized with claudin 5 expression in brain endothelial cells.
A high-throughput screen was performed as previously described on empty vector transfected cells, P-gp-overexpressing MDR-19 cells and cells transfected with full-length zebrafish abcb4 (ZF Abcb4) or abcb5 (ZF Abcb5). Briefly, cells were plated into 1536-well plates at a density of 500 cells/well in 5 uL media. […] CellTiter-Glo reagent (Promega) was dispensed into the wells, incubated for 5 min and luminescence was read on a ViewLux instrument (Perkin-Elmer). […]

Sequence of ATP-dependent translocase ABCB1 (Homo sapiens) (P08183 whole entry, looked up): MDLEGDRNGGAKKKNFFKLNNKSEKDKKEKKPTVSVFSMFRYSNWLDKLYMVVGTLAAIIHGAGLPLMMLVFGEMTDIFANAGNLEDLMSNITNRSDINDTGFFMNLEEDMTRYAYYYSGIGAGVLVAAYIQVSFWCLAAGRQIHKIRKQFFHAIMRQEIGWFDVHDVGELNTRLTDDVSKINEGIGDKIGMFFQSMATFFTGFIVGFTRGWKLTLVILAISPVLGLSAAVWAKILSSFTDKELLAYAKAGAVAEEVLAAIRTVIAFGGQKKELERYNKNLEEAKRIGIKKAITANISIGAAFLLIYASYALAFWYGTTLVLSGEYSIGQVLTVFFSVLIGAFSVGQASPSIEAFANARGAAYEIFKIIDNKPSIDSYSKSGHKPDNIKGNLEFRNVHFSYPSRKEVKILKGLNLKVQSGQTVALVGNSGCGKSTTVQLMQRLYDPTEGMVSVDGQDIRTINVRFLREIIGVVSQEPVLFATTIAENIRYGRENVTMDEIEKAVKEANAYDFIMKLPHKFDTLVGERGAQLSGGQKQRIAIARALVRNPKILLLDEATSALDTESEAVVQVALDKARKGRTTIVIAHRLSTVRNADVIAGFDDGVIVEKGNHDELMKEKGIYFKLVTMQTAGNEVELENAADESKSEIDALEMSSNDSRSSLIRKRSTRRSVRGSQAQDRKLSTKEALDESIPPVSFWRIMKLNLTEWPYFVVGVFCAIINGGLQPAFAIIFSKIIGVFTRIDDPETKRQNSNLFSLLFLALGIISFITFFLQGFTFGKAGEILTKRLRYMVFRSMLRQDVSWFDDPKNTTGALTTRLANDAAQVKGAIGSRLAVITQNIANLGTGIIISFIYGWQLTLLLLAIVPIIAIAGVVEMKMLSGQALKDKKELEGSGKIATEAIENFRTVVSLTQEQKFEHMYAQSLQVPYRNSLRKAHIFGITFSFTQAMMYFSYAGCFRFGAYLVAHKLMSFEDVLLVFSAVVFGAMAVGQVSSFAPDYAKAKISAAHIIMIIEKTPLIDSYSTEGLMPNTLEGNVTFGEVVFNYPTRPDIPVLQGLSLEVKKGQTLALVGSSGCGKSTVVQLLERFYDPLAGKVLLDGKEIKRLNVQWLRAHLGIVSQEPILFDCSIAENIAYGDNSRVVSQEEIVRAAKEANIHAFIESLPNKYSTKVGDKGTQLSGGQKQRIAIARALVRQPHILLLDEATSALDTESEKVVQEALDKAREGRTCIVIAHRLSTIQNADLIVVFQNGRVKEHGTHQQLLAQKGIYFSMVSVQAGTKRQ

| SMILES | Potency |
| --- | --- |
| CC[C@@H](C)[C@@H]1NC(=O)[C@@H]2CCCN2C(=O)[C@@H](CC(O)CCl)OC(=O)CCNC(=O)[C@H](C)N(C)C(=O)[C@H](C(C)C)N(C)C1=O (some centres not stated) (cyclo([NMeA][βAla][X1]P[aIle][NMeV])) | inactive |
| C[C@@H]1[C@@H](CC(C[C@H]2O[C@@H]3O[C@]4(C)CC[C@@H]5[C@H](C)CC[C@@H]([C@H]2C)[C@@]35OO4)C[S+](=O)([O-])c2ccc(COC(=O)N(C)C)cc2)O[C@@H]2O[C@]3(C)CC[C@H]4[C@H](C)CC[C@@H]1[C@@]24OO3 (some centres not stated) | 1.32 µM (active) |
